Measured values as given in PubChem BioAssay AID463212 (Sanford-Burnham Center for Chemical Genomics, 2010).
Hit rate of the full screen: of about 330,000 compounds, about 4,400 (1.3%) were called active.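 How the source made its calls: active means growth inhibition of the mutant yeast at or above 50%; inactive means the rest.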 Many of the other results were omitted from the sample, so actives are more common in it than they were.

assay: growth inhibitors of tim23-1 mutant yeast, primary screen, luminescence, uHTS (AID 463212);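 further: temperature-sensitive mutant grown at 25 °C; plate controls were DMSO-treated mutant yeast for no effect and medium wells lacking yeast for full effect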; conditions: S. cerevisiae tim23-1 growth, BacTiter-Glo luminescence, 24 h; at 20 µM; active compounds read high

Structure (SMILES)	inhibition
CCCCOc1ccc(C(=O)NCC(=O)OCC(=O)c2c(N)n(C)c(=O)n(C)c2=O)cc1	7.23% (inactive)
O=C(Nc1cccc(F)c1)NC1CCCCCCC1	50.3% (active)
O=C(Nc1nc(-c2ccco2)c(-c2ccco2)s1)c1ccco1	69.5% (active)
O=c1c(-c2ccc3c(c2)OCCO3)c(C(F)(F)F)oc2cc(O)cc(O)c12	58.2% (active)
COC(=O)[C@]1(C)N[C@H](c2ccc(-c3ccc(Cl)c(Cl)c3)cc2)[C@@H]2C(=O)N(C)C(=O)[C@@H]21	30.7% (inactive)
CN1CCN(c2nc(Nc3ccc(O)cc3)nc3ccccc23)CC1	-37.1% (inactive)
O=C1CC(C(F)(F)C(F)(F)C(F)(F)C(F)(F)F)=Nc2ccccc2N1	15.9% (inactive)
O=c1oc2ccccc2c(NC2CCCCC2)c1NS(=O)(=O)c1ccc(Cl)cc1	25.2% (inactive)
CCN1C(=O)/C(=C2\SC(N3CCCCC3)=NC2=O)c2ccccc21	54.8% (active)
CCSC1=C(C#N)C(=O)n2c1cc1c2CCCC1	58% (active)
Cc1cc(C)cc(OCC(=O)O/N=C(\N)Cc2ccc([N+](=O)[O-])cc2)c1	26.9% (inactive)
Cc1ccc(C(C[N+](=O)[O-])c2c(C)cc3ccccn23)cc1 (stereo not drawn)	48.5% (inactive)
COC1=C(N2CCOCC2)C(=O)c2ccccc2C1=O	2.06% (inactive)
Cc1cc(C(=O)COc2ccccc2[N+](=O)[O-])c(C)n1-c1cccc(S(=O)(=O)N2CCOCC2)c1	7.4% (inactive)
O=C(OCC(=O)N1CCCCCC1)c1cnc(Cl)c(Cl)c1	2.9% (inactive)
O=C(N[C@H]1C/C=C\C(c2cccc(F)c2)N(Cc2ccccc2)C(=O)C1)OCC1c2ccccc2-c2ccccc21 (stereo partly drawn)	59.7% (active)
NC(=O)c1oc2ccccc2c1NC(=O)CS(=O)(=O)c1ccccc1	6.4% (inactive)
CCc1ccc(NC(=O)Cn2nc(C)c([N+](=O)[O-])c2C)cc1	25.5% (inactive)
O=C1Cc2ccccc2Sc2ccc(Cl)cc21	28.6% (inactive)
CCc1[nH]nc(C(=O)N2CCCC(CNS(=O)(=O)c3cccs3)C2)c1C (stereo not drawn)	0.752% (inactive)
COc1ccc(N(CC(=O)NC2CCCCC2)S(=O)(=O)c2c(C)[nH]c(=O)[nH]c2=O)cc1	6.85% (inactive)
O=C(CN1CCOCC1)N/N=C/c1ccc(-c2ccc(Br)cc2)o1	1.87% (inactive)
COCCOCCn1cnc2ccccc21	2.15% (inactive)
[O-][n+]1c2c(nn1-c1ccc(Cl)c(Cl)c1)-c1nonc1CC2	4.72% (inactive)

Structure (SMILES)	inhibition
Cc1cc(C(=O)OC(C)C(=O)NC2CCCCC2C)c(C)o1 (stereo not drawn)	-5.23% (inactive)
Cc1ccc(OCCCCN2CCCCC2)c(Br)c1	16.7% (inactive)
O=C(NC1CCCCCC1)C1CCN(C(=O)c2ccc(Cl)cc2)CC1	15.7% (inactive)
Cc1c(NC(=O)c2cc(-c3ccc(Cl)s3)nc3ccccc23)c(=O)n(-c2ccccc2)n1C	25.7% (inactive)
CCOc1ccc(S(=O)(=O)NCCCn2ccnc2)cc1NC(C)=O	-2.51% (inactive)
COc1cccc(CNC(=O)C2CCCN(S(=O)(=O)N3CC(C)CC(C)C3)C2)c1 (stereo not drawn)	27.8% (inactive)
COCCNC(=O)COc1ccc(N(C)S(=O)(=O)c2ccc3ccccc3c2)cc1	19.5% (inactive)
CC(=O)Oc1ccc(C(C)=O)c2c1OCCO2	5.79% (inactive)
CC[C@]1(C(=O)OC)[C@H]2C(=O)N(Cc3ccccc3)C(=O)[C@H]2[C@H]2CN=C(SCc3ccc(Cl)cc3)N21	53.5% (active)
O=S(=O)(Nc1nccs1)c1ccc2c(c1)OCCO2	12.7% (inactive)
O=C(O)c1ccc(N/N=C/c2cn(-c3ccccc3)nc2-c2cccs2)cc1	40.4% (inactive)
COC(=O)c1c(NC(=O)CSc2nncs2)sc2c1CCCCC2	52.6% (active)
COc1cc(/C=C2\SC(=O)NC2=O)ccc1OCc1ccc(Cl)nc1	-2.95% (inactive)
COc1cccc(C2Nc3cccc4cccc(c34)N2)c1	57.5% (active)
O=C(NC(=S)NC1CCCCC1)c1ccc(Cl)cc1	67.3% (active)
Cc1ccc(S(=O)(=O)NC(C)C(=O)NCc2ccc(Cl)cc2)cc1 (stereo not drawn)	-2.23% (inactive)
CCN1CCc2nc(NC(=O)c3cc(F)c(F)cc3Cl)sc2C1	4.64% (inactive)
CC(C)(C)C(=O)/C(C#N)=C/c1ccc(O)cc1	24% (inactive)
COc1ccccc1CNC(=O)C1Cc2ccccc2C(=O)O1 (stereo not drawn)	17.7% (inactive)
Cc1nn(Cc2ccc(F)cc2)c(C)c1NC(=O)c1cccnc1Cl	9.85% (inactive)
Cc1ccc(NC(=O)C(=O)NCc2ccc(/C=N/NC(=O)c3c(C)nc4cc(C)ccn34)o2)cc1	13.6% (inactive)
O=S(=O)(Nc1ccc(O)c2ccccc12)c1ccc(OC(F)(F)F)cc1	28.5% (inactive)
Cc1ccc(C(=O)/C=C/c2c(C)nn(-c3ccccc3)c2Cl)cc1	36.5% (inactive)
O=C(/C=C/c1c(F)cccc1Cl)Nc1nn[nH]n1	9.19% (inactive)

Structure (SMILES)	inhibition
Cc1ccccc1C1=N/C(=C/c2cccnc2)C(=O)O1	51.8% (active)
O=C1OCCN1C(=O)[C@H]1[C@H](c2ccc(F)cc2)C(c2ccccc2)=NN1c1ccc(Br)cc1	41.6% (inactive)
Cc1ccc(C(=O)OC2CCCN(C)C2)cc1 (stereo not drawn)	-2.9% (inactive)
Cc1cccc(CC(=O)N2CCN=C2SCc2ccc([N+](=O)[O-])cc2)c1	-3.28% (inactive)
COc1cccc(CNc2ncc(-c3ccccc3)n2C)c1	-8.62% (inactive)
O=C(/C=C/c1ccccc1)c1ccccc1O	55.8% (active)
Cc1ccc2c(c1)C1C[N+](C)(CC(=O)c3ccccc3)CCC1N2C(=O)c1ccccc1Cl (stereo not drawn)	-4.6% (inactive)
CC(C)=C1SC(N2CCN(c3cccc(C)c3)CC2)=NC1=O	14.1% (inactive)
O=C(NC1CCCC1)C(c1ccc(Cl)cc1)N(C(=O)c1csnn1)C1CC1 (stereo not drawn)	11.6% (inactive)
Cc1nnc(SCC(=O)N(C(C)C)C(C)C)nc1C	8.73% (inactive)
CC(=O)C1=C(C)NC(=O)NC1c1ccc2c(c1)OCO2 (stereo not drawn)	0.126% (inactive)
Cc1ccc(S(=O)(=O)c2c[nH]c3ccc(C)cc3c2=O)cc1	-5.69% (inactive)
C/C(=N\N(C)C)c1ccc(OCCOc2ccc([N+](=O)[O-])cc2)cc1	20.4% (inactive)
Cc1cccc(N(C)C(=O)c2cc3c(=O)[nH]c4ccc(C)cc4c3s2)c1	6.52% (inactive)
CCOc1ccc(C(=O)Nc2cccc(SC)c2)cc1	10.1% (inactive)
COc1ccc(Cn2c(=S)[nH]c3cc(C(=O)NCCCN4CCOCC4)ccc3c2=O)cc1	18% (inactive)
CCOc1ccc(N/C(N)=N/c2nc(C)c(C)c(=O)[nH]2)cc1	12.2% (inactive)
O=C(Nc1ccc(N2CCN(C(=O)c3cccs3)CC2)cc1)c1cccnc1Cl	12.9% (inactive)
O=C(CSc1ncn[nH]1)Nc1ccc(Br)cc1Br	-3% (inactive)
O=C(NCc1ccc2c(c1)OCO2)c1c(O)nc2sccn2c1=O	68.2% (active)
CCc1ccc(NC(=O)NC(C)c2ccc3c(c2)OCO3)cc1 (stereo not drawn)	22.5% (inactive)
COc1ccc(/C(O)=C2/C(=O)C(=O)N(CC3CCCO3)C2c2ccc(OC)c(OC)c2)cc1 (stereo not drawn)	-1.19% (inactive)
Cc1cccc(OCC(=O)Nc2ccc(NC(=O)c3ccco3)c(C)c2)c1	22% (inactive)
COCCOC(=O)C1=C(C)N=c2s/c(=C\c3cccs3)c(=O)n2C1c1cccs1 (stereo not drawn)	-11.4% (inactive)

Structure (SMILES)	inhibition
CC(C)(C)NC(=O)CN1CCC(NC(=O)C23CC4CC(CC(C4)C2)C3)CC1	18% (inactive)
O=C(CNC(=O)c1cccs1)N/N=C/c1cccc(Br)c1	16.1% (inactive)
Cc1cc(C)c(S(=O)(=O)c2ccccc2)c(OC(=O)c2c(F)cccc2Cl)n1	64.7% (active)
O=C(Nc1cc(-c2ccccc2)nn1-c1ccccc1F)c1ccc([N+](=O)[O-])cc1	18.1% (inactive)
CC(=O)c1ccc(NC(=O)c2ccc(-n3cncn3)c([N+](=O)[O-])c2)cc1	-6.94% (inactive)
Cc1cc(C(=O)N/N=C\C(Br)=C\c2ccccc2)c(C)o1	55.9% (active)
COc1ccc([N+](=O)[O-])cc1C1NN=C(c2cccc3ccccc23)S1 (stereo not drawn)	0.511% (inactive)
O=C(/C=C/Sc1ncn[nH]1)c1ccc(Cl)cc1	74.3% (active)
Cn1nc(C(F)(F)F)cc1C(=O)O	-3.37% (inactive)
FC(F)(F)c1cccc(Nc2ncnc3ccccc23)c1	94% (active)
COc1ccccc1CN1CC(C(=O)NCCc2cn[nH]c2)CCC1=O (stereo not drawn)	11.8% (inactive)
CC1=NN(C(=O)Cc2ccc(C)cc2)C(O)(c2cccnc2)C1 (stereo not drawn)	-31.5% (inactive)
Cc1ccc(Cn2nnc3c(=O)[nH]c(C4CCN(S(=O)(=O)/C=C/c5ccccc5)CC4)nc32)cc1	17.8% (inactive)
Cc1cccc(/C(N)=N/OC(=O)c2ccccc2Cl)c1	72.9% (active)
O=C(N/N=C/c1cc2c(cc1Br)OCO2)C1COc2ccccc2O1 (stereo not drawn)	22.2% (inactive)
Cc1cccc(-c2nnc(SCC(=O)O)n2Cc2ccccc2)c1	1.27% (inactive)
O=[N+]([O-])c1ccc(N=Cc2c(O)ccc3ccccc23)cc1	55.5% (active)
CC(=O)O[C@H]1c2ccccc2-c2ccccc2[C@@H]1OC(C)=O	21.8% (inactive)
CN(CC(=O)Nc1ccccc1[N+](=O)[O-])Cc1ccc(Br)cc1	1.11% (inactive)
O=C(CSc1nnnn1C1CCCC1)N1CCCCC1	4.13% (inactive)
COC(=O)c1c(NC(=O)C2CC(C)=C(C)CC2C(=O)O)sc2c1CCCCC2 (stereo not drawn)	27.7% (inactive)
